An excerpt weighted towards active compounds, which were near 3.5% of everything screened.
GDH-TPI counter-1: GDH-TPI coupled enzyme inhibition counter-screen. 1.2% of 360,000 active. inhibition, % at 4.8 µM. AID 588335. GDH-TPI coupled enzyme counterscreen, NADH absorbance; in the data active = inhibition above about 30%;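 also: 0% = DMSO wells and 100% = wells lacking the enzyme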
Rv3671c protease: Rv3671c (M. tuberculosis) protease inhibition; inhibition, % at 5.96 µM; P9WHR9; 0.048% of 320,000 active; in the data active = inhibition above about 38%;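 also: extracellular domain of Rv3671c used as enzyme; 0% = enzyme with DMSO and 100% = no enzyme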
Mtb bLac sens: beta-lactam sensitization of Mtb H37Rv; inhibition, % at 25 µM; M. tuberculosis H37Rv growth with meropenem, percent inhibition; AID 434955; 0.27% of 330,000 active; call rule not given here;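 also: growth measured after seven days incubation then overnight dye step; 0% = bacteria only wells and 100% = bacteria with antibiotic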
FBA Mtb inh: Mtb fructose-bisphosphate aldolase inhibition; purified M. tuberculosis FBA, fluorescence read-out; inhibition, % at 1 µM; 2.3% of 360,000 active; AID 588726;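 also: 0% = vehicle and 100% = reference inhibitor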
Mtb UGM inh: blocks M. tuberculosis UGM enzyme; AID 504406; purified UGM, fluorescence polarization probe displacement; inhibition, % at 10 µM; 0.06% of 320,000 active; in the data active = inhibition above about 10%, passing the limit was not always enough; inconclusive = no clear call, values can overlap the other calls
Target sequence (P9WIQ1 whole entry, looked up): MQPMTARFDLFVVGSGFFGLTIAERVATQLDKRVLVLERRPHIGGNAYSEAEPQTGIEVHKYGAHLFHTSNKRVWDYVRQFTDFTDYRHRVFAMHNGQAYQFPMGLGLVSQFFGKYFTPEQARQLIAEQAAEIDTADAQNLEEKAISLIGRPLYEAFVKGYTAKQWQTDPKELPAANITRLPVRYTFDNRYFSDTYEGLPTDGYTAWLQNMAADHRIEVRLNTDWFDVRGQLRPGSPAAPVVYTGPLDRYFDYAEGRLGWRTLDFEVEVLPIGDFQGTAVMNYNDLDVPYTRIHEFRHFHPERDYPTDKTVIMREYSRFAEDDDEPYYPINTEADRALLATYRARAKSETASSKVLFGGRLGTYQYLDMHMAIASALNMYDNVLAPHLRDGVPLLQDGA
Mtb FBA confirm: confirmation of M. tuberculosis fructose-bisphosphate aldolase inhibitors. shares compounds with FBA Mtb inh. purified M. tuberculosis FBA, fluorescence read-out. inhibition, % at 1 µM. 78% of 5,600 active;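 also: 0% = vehicle wells and 100% = reference inhibitor wells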
GDH-TPI counter-2: inhibits GDH-TPI coupling enzymes, flagging Mtb FBA hits | shares compounds with FBA Mtb inh | GDH-TPI coupled enzyme counterscreen, fluorescence | inhibition, % at 1 µM | 81% of 5,600 active | AID 652141; in the data active = inhibition above about 10%
* hit, by the source's call; u = inconclusive; x = no result shown; + = active, no number. Rule as the data show it, unless noted: active = inhibition above about 27%; inactive = the rest.

SMILES	GDH-TPI counter-1	Rv3671c protease	Mtb bLac sens	FBA Mtb inh	Mtb UGM inh	Mtb FBA confirm	GDH-TPI counter-2
COc1ccc(/C=C2\SC(=S)N(CCCC(=O)N3CCCCC3CCO)C2=O)cc1 (stereo not given)	1	-5	-2	-4	0	x	x
O=C(NNC(=O)C1C2C=CC(C2)C1C(=O)O)c1cc(Cl)ccc1O (stereo not given)	7	x	4	65*	1	59*	55*
NC(=O)C1CCN(C(=O)COc2ccc3ccc(=O)oc3c2)CC1	15	-4	-12	30*	1	2	-3
COC(=O)CNC(=O)COC(=O)c1cc(Cl)cc(Cl)c1N	-3	4	94	110*	0	+	+
CCOC(=O)c1cnn2c(C(F)(F)F)cc(-c3ccco3)nc12	21	-4	-7	53*	2	+	160*
CSc1ncccc1C(=O)OCC(=O)N(CC(C)C)c1c(N)n(Cc2ccccc2)c(=O)[nH]c1=O	1	0	-5	0	-1	x	x
Cc1ccc(Cn2cccc(-c3nc4ccccc4s3)c2=O)cc1	18	-10	-15	54*	0	115*	107*
CCOC(=O)[C@@H]1[C@H]2COc3cc(OC)ccc3[C@@H]2N2C(=O)N(c3ccc(Cl)cc3)C(=O)[C@]12C	6	-1	2	1	2	x	x
Cc1cccc(-n2c(SCC(=O)Nc3nnc(C)s3)nnc2-c2ccoc2C)c1	6	-9	6	46*	1	38*	31*
Nc1ccccc1C(=O)NCC1(c2ccccc2)CCCC1	-17	-11	3	33*	-3	160*	128*
CC1(C(=O)NS(=O)(=O)c2cccs2)CCN1C(=O)C1CC1 (stereo not given)	4	x	x	1	x	x	x
C/C(=N\NC(=O)C1CC1)c1ccc(C)cc1C	-10	-5	-1	3	2	x	x
CCOc1ccc(C(=O)N/N=C/c2c(C)[nH]c(=O)[nH]c2=O)cc1	x	4	-3	x	0	x	x
COc1cccc2[nH]c3c(Cl)ncnc3c12	11	8	-13	41*	0	163*	144*
Clc1cccc(-c2nc3nc4ccccc4nc3n2Cc2ccccc2)c1	-1	-2	6	3	0	x	x
COC(=O)Cc1c(C)c2ccc(O)c(CN3CCCC(C)C3)c2oc1=O (stereo not given)	10	1	-1	x	3	x	x
O=C(CC(C(=O)O)c1ccc(Cl)cc1)c1ccc(Br)cc1 (stereo not given)	9	2	-2	9	3	x	x
Cc1nc(Nc2ccccc2)sc1C(=O)Nc1ccccc1	18	-8	11	-1	2	x	x
COc1cccc(-c2c(C(=O)N/N=C/c3ccncc3)nnn2-c2nonc2N)c1	8	-10	6	-1	-1	x	x
COc1ccc(Nc2nnc(SCC(=O)NC3CCCC3)s2)cc1	2	x	x	0	x	x	x
O=C(NCC1CCCO1)C1CCN(C2CCN(C3CCCCCC3)CC2)CC1 (stereo not given)	-12	3	-2	-2	2	x	x
O=C(Nc1ccc(Cl)c(Cl)c1)C1C2C=CC3(O2)C1C(=O)N(CCN1CCCCC1)C3C(=O)NC1CCCCC1 (stereo not given)	-2	6	11	0	0	x	x
CN1C(=O)c2ccccc2N(C)C1c1cccc(O)c1 (stereo not given)	-2	-1	-3	59*	3	0	-4
COc1ccc(-c2[nH]ncc2C2N=C(N)Nc3nc4ccccc4n32)cc1 (stereo not given)	-1	-2	-11	34*	0	70*	52*
COc1cccc(NC(=O)c2sc3nc(N4CCOCC4)c4c(c3c2N)CCCC4)c1	14	-7	7	29*	-2	48*	45*
CCCCn1nc2cc(C(=O)NCc3ccco3)ccc2c1OCC	10	3	-4	27*	-3	-3	-5
Cc1cccc(C(=O)NC(=S)NC(C)c2ccccc2)c1 (stereo not given)	-12	-10	3	1	-1	x	x
Cc1ccc(C)c(S(=O)(=O)Nc2ccccc2C(=O)Nc2ccc(S(=O)(=O)Nc3ncccn3)cc2)c1	-2	-18	12	106*	2	+	+
COc1ccc(C(=O)NCCCNc2nc3cc(C)cc(C)c3cc2C#N)cc1	0	x	x	37*	x	3	-6

Screening results as filed in PubChem BioAssay.
